Holding throughout (test): DAPPL (digital affinity profiling via proximity ligation, sequencing); 10 mM Tris-HCl pH 7.5, 50 mM NaCl, 1 mM DTT, 4% glycerol, room temperature, 30 min; GST-TFs on glutathione beads, 16-mer random dsDNA library, 0.1% formaldehyde crosslink after washing; high values mean tight binding
What all share (settings): protein: recombinant; tags: N-terminal GST; dsDNA, one strand shown

In one experiment the target is T1, ERF (Homo sapiens, UniProt P50548 1-548).
T1 sequence: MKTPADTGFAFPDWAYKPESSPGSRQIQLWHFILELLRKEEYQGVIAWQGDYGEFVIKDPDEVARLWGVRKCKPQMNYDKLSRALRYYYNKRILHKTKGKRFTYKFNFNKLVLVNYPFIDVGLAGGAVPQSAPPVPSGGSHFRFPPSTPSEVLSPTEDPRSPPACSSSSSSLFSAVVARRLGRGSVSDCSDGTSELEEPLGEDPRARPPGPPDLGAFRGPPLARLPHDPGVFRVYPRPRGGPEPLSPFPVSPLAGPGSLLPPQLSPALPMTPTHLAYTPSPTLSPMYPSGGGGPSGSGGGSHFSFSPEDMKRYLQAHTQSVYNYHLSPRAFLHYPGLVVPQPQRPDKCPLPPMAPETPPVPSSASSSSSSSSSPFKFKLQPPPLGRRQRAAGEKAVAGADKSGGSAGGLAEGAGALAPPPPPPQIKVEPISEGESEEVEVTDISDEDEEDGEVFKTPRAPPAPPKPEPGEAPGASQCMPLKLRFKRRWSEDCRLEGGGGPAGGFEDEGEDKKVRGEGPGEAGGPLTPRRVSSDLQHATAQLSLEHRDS
In short, it runs like this:
(§1)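 Pools were built from human transcription factors expressed in yeast as GST fusions, captured on glutathione beads and DNA-barcoded, along with a tag-only sample. Incubation with 200 nmole of a 16-mer random double-stranded DNA library lasted 30 min at room temperature in Tris/NaCl/DTT/glycerol buffer, and was followed by washing, 0.1% formaldehyde crosslinking, proximity ligation, PCR amplification and Illumina NextSeq500 sequencing. Binding signal is the quotient of each hexamer's read frequency for a factor and its frequency for the tag-only sample.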

A further experiment concerns the target T2, ETV3L (Homo sapiens, UniProt Q6ZN32 1-361).
T2 sequence: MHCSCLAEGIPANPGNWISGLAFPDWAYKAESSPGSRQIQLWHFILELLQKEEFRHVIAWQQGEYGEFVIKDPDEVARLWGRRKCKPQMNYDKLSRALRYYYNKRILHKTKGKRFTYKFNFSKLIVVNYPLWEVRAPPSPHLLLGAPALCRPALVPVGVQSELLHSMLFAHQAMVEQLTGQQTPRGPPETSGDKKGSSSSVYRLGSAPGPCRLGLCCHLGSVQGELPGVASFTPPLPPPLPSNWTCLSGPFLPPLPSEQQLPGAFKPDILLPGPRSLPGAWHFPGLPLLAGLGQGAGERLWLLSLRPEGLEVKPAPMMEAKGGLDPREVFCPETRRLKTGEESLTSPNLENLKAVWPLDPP
In short, it runs like this:
as §1

Another experiment addresses T3, ETS2 (Homo sapiens, UniProt P15036 1-469).
T3 sequence: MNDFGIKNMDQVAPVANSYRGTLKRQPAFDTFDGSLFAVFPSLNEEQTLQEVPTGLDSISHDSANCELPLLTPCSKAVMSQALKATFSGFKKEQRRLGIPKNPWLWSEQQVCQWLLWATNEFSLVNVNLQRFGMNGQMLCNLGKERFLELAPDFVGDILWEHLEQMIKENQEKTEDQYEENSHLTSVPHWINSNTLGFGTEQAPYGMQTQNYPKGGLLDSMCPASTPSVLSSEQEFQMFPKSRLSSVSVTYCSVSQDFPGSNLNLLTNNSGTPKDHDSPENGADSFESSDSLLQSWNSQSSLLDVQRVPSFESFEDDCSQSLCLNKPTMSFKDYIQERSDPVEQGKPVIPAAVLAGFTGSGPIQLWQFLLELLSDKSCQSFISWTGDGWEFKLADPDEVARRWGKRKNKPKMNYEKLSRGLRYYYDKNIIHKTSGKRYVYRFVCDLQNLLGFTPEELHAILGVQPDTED
In short, it runs like this:
as §1

A further experiment addresses T4, SPDEF (Homo sapiens, UniProt O95238 1-335).
T4 sequence: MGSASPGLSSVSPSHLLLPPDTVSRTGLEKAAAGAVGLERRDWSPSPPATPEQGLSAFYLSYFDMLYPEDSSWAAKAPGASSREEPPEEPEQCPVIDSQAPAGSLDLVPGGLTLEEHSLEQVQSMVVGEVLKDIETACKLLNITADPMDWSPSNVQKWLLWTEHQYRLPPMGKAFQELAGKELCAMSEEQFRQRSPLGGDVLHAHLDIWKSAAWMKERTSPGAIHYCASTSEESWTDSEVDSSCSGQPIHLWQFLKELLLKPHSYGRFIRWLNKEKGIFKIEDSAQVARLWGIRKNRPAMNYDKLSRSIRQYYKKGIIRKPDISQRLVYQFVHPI
The procedure, abridged:
as §1

For the next experiment, the target named is T5, ETV7 (Homo sapiens, UniProt Q9Y603 1-341).
T5 sequence: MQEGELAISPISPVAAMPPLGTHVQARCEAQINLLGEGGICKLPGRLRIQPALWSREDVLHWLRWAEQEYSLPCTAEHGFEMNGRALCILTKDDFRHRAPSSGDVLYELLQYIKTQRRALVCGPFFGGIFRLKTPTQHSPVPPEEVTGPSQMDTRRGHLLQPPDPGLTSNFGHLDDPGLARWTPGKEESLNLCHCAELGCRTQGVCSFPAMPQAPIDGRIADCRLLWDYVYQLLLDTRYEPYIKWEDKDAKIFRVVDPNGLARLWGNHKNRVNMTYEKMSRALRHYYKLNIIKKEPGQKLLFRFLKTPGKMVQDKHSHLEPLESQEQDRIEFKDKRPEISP
The procedure, abridged: as §1

For a further experiment, the target named is T6, ELF5 (Homo sapiens, UniProt Q9UKW6-2 1-255).
T6 sequence: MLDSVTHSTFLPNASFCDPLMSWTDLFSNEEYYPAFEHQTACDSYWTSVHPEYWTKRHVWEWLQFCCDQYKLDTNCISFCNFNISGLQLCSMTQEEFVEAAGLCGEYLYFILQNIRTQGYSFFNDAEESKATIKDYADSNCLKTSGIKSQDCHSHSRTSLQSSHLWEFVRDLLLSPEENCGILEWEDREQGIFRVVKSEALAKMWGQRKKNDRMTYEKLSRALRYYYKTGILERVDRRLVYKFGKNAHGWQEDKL
The procedure, abridged:
as §1

Another experiment concerns the target T7, ETV3 (Homo sapiens, UniProt P41162-2 1-143).
T7 sequence: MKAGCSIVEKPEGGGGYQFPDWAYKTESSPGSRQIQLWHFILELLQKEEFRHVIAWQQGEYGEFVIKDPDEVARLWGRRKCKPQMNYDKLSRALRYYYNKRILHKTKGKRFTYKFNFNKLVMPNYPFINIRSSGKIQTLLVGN
In short, it runs like this:
as §1

A further experiment deals with ETV6 (Homo sapiens, UniProt P41212 1-452). The procedure, abridged:
as §1

ETV6, sequence (P41212 whole entry): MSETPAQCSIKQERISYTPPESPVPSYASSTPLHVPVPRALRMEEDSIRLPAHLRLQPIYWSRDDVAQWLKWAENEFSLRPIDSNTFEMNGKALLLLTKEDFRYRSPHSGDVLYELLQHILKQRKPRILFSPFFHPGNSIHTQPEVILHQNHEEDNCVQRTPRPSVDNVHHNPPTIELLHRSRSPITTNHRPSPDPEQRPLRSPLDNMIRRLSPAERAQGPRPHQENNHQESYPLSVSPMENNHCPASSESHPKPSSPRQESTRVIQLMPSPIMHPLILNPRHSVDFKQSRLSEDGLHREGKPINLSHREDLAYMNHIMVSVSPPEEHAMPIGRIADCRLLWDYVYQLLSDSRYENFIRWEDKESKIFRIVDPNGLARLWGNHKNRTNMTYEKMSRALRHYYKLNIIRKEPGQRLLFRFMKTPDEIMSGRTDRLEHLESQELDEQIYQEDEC

Turning to TCACTT, the binding signal was 1.56 fold enrichment (6-mer frequency, TF over GST control) with ERF; 1.5 fold enrichment (6-mer frequency, TF over GST control) in the experiment with ETV3L; 1.69 fold enrichment (6-mer frequency, TF over GST control) with ETS2; 1.73 fold enrichment (6-mer frequency, TF over GST control) in the experiment with SPDEF; 1.63 fold enrichment (6-mer frequency, TF over GST control) in the experiment with ETV7; 1.79 fold enrichment (6-mer frequency, TF over GST control) with ELF5. For the same sequence, the binding signal is 1.55 fold enrichment (6-mer frequency, TF over GST control) in the experiment with ETV3 and 1.67 fold enrichment (6-mer frequency, TF over GST control) with ETV6.
In the case of ATTCCT, the binding signal in the experiment with ERF was 1.2 fold enrichment (6-mer frequency, TF over GST control); with ETV3L, 1.32 fold enrichment (6-mer frequency, TF over GST control); with ETS2, 1.39 fold enrichment (6-mer frequency, TF over GST control); in the experiment with SPDEF, 1.32 fold enrichment (6-mer frequency, TF over GST control); in the experiment with ETV7, 1.39 fold enrichment (6-mer frequency, TF over GST control); with ELF5, 1.68 fold enrichment (6-mer frequency, TF over GST control). Further, the binding signal with ETV3 was 1.47 fold enrichment (6-mer frequency, TF over GST control); with ETV6, 1.35 fold enrichment (6-mer frequency, TF over GST control).
As for CCAATC, the binding signal with ERF is 1.03 fold enrichment (6-mer frequency, TF over GST control); in the experiment with ETV3L, 1.19 fold enrichment (6-mer frequency, TF over GST control); with ETS2, 1.19 fold enrichment (6-mer frequency, TF over GST control); with SPDEF, 1.16 fold enrichment (6-mer frequency, TF over GST control); with ETV7, 1.23 fold enrichment (6-mer frequency, TF over GST control); with ELF5, 1.16 fold enrichment (6-mer frequency, TF over GST control). Moreover, the binding signal is 1.15 fold enrichment (6-mer frequency, TF over GST control) with ETV3 and 1.15 fold enrichment (6-mer frequency, TF over GST control) with ETV6.
With TTATGG, the binding signal is 1.31 fold enrichment (6-mer frequency, TF over GST control) in the experiment with ERF; 1.32 fold enrichment (6-mer frequency, TF over GST control) in the experiment with ETV3L; 1.26 fold enrichment (6-mer frequency, TF over GST control) with ETS2; 1.26 fold enrichment (6-mer frequency, TF over GST control) with SPDEF; 1.36 fold enrichment (6-mer frequency, TF over GST control) with ETV7; 1.28 fold enrichment (6-mer frequency, TF over GST control) with ELF5. Also, the binding signal with ETV3 was 1.44 fold enrichment (6-mer frequency, TF over GST control); with ETV6, 1.35 fold enrichment (6-mer frequency, TF over GST control).
As to GCTCGC, the binding signal in the experiment with ERF is 1.36 fold enrichment (6-mer frequency, TF over GST control); with ETV3L, 1.35 fold enrichment (6-mer frequency, TF over GST control); with ETS2, 1.45 fold enrichment (6-mer frequency, TF over GST control); in the experiment with SPDEF, 1.29 fold enrichment (6-mer frequency, TF over GST control); with ETV7, 1.21 fold enrichment (6-mer frequency, TF over GST control); in the experiment with ELF5 it was 1.31 fold enrichment (6-mer frequency, TF over GST control). Further, the binding signal with ETV3 is 1.35 fold enrichment (6-mer frequency, TF over GST control); in the experiment with ETV6, 1.35 fold enrichment (6-mer frequency, TF over GST control).
On to CCTCCT, for which the binding signal with ERF is 1.64 fold enrichment (6-mer frequency, TF over GST control); in the experiment with ETV3L, 1.44 fold enrichment (6-mer frequency, TF over GST control); with ETS2, 1.57 fold enrichment (6-mer frequency, TF over GST control); with SPDEF, 1.58 fold enrichment (6-mer frequency, TF over GST control); with ETV7 it was 1.61 fold enrichment (6-mer frequency, TF over GST control); with ELF5, 1.9 fold enrichment (6-mer frequency, TF over GST control). In addition, the binding signal with ETV3 was 1.46 fold enrichment (6-mer frequency, TF over GST control); with ETV6 it was 1.55 fold enrichment (6-mer frequency, TF over GST control).
Take TTCTTC: the binding signal with ERF was 1.78 fold enrichment (6-mer frequency, TF over GST control); with ETV3L, 1.83 fold enrichment (6-mer frequency, TF over GST control); in the experiment with ETS2 it was 1.7 fold enrichment (6-mer frequency, TF over GST control); with SPDEF, 1.72 fold enrichment (6-mer frequency, TF over GST control); with ETV7, 1.7 fold enrichment (6-mer frequency, TF over GST control); with ELF5 it was 2.02 fold enrichment (6-mer frequency, TF over GST control). The binding signal with ETV3 was 1.8 fold enrichment (6-mer frequency, TF over GST control); in the experiment with ETV6, 1.93 fold enrichment (6-mer frequency, TF over GST control).
Turning to TAAGTA, the binding signal with ERF is 1.24 fold enrichment (6-mer frequency, TF over GST control); in the experiment with ETV3L, 1.22 fold enrichment (6-mer frequency, TF over GST control); in the experiment with ETS2, 1.2 fold enrichment (6-mer frequency, TF over GST control); with SPDEF, 1.21 fold enrichment (6-mer frequency, TF over GST control); with ETV7, 1.13 fold enrichment (6-mer frequency, TF over GST control); with ELF5 it was 1.25 fold enrichment (6-mer frequency, TF over GST control). The binding signal with ETV3 was 1.23 fold enrichment (6-mer frequency, TF over GST control); with ETV6, 1.28 fold enrichment (6-mer frequency, TF over GST control).

(Values after PMC7862700, “An all-to-all approach to the identification of sequence-specific readers for epigenetic DNA modifications on cytosine”.)
